Reference: PubChem BioAssay (NCATS)
Records with an inconclusive call do not appear. Values without a mark were called inactive. The source made the active and inactive calls. Calls follow the shape of the dose curve; as a rule, active = well fitted curve in the direction sought with a large enough effect; inconclusive = small, poorly fitted or top-dose-only effect, or another doubt; inactive = no such curve, though single readings can be large; an effect the other way counts as inactive or inconclusive.

Test system: not listed separately
Assay: Tertiary RLuc qRT-PCR qHTS assay for Zika virus inhibitors (AID 1347169); also: nearly all actives have a fitted effect of over 55% in size; also: potency is read from the fitted curve at half-maximal effect; as to activity change, negative = inhibition: top concentration of the series differs between compounds; % is scaled to controls: 0 for no effect and ±100 for the full control effect
Details: infected Vero cells, reporter luminescence, 48-72 h; series mostly up to 45.9 µM; activity change, negative = inhibition: at the top concentration
Method in brief: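 Inhibition of ZIKV-RLuc replication in Vero cells, read as Renilla luminescence 1-1.5 hrs after live-cell substrate addition, following 48-72 hrs infection at MOI 1-2 in presence of compound.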

| SMILES | Potency | activity change, negative = inhibition |
| --- | --- | --- |
| C[C@H]1O[C@@H](O[C@H]2[C@@H](O)C[C@H](O[C@H]3[C@@H](O)C[C@H](O[C@H]4CC[C@@]5(C)[C@H](CC[C@@H]6[C@@H]5C[C@@H](O)[C@]5(C)[C@@H](C7=CC(=O)OC7)CC[C@]65O)C4)O[C@@H]3C)O[C@@H]2C)C[C@H](O)[C@@H]1O | 380 nM (active) | – |
| N[C@@H](Cc1cc(I)c(Oc2ccc(O)c(I)c2)c(I)c1)C(=O)O | – | 35% [at 3.57 µM] |
| O=C(O)Cc1cc(I)c(Oc2ccc(O)c(I)c2)c(I)c1 | – | 45.7% [at 0.566 µM] |

Test system: not listed separately
Assay: qHTS to identify inhibitors of the type 1 interferon - major histocompatibility complex class I in skeletal muscle: primary screen against the NCATS Pharmaceutical Collection (AID 1347407);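 also: luminescence of HiBiT knocked into endogenous HLA-B as interferon-induced MHC class I level; % is scaled to controls: 0 for no effect and ±100 for the full control effect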
Details: human skeletal muscle cells, IFN-b-induced MHC-I HiBiT luminescence, 24 h; series mostly up to 45.9 µM; activity change, negative = inhibition: at the top concentration
Method in brief: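 A qHTS format is used: 8-point, 1:5 compound series with 46 uM top final concentration, applied alongside 4 ng/ml IFN-beta to HLA-B*08:01-HiBiT knock-in myoblasts. Luminescence is measured after 24 h treatment.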

| SMILES | activity change, negative = inhibition |
| --- | --- |
| O=C1c2ccccc2C(=O)c2c1ccc(O)c2O | -3.06% |
| Nc1ccc(N=Nc2ccccc2)c(N)n1 | -1.3% |
| CC(=O)Oc1cccc2c1C(=O)c1c(OC(C)=O)cc(C(=O)O)cc1C2=O | 4.33% |
| O=C(O)CCC(=O)c1ccc(-c2ccccc2)cc1 | -20.7% |
| O=C(OCc1ccccc1)c1ccc(O)cc1 | 24.9% |
| COc1ccc2nc(NC(=O)Nc3ccccc3)sc2c1 | -17.4% |
| CN(C)CCCSc1ccccc1NC(=O)/C=C/c1ccccc1 | -0.52% |
| Oc1ccc(/C=C/c2cc(O)cc(O)c2)cc1 | -0.743% |

Test system: not listed separately
Assay: qHTS to identify inhibitors of the type 1 interferon - major histocompatibility complex class I in skeletal muscle: primary screen against the NCATS Mechanism Interrogation Plate v5.0 (MIPE) Libary (AID 1347411); also: nearly all actives have a fitted effect of over 65% in size; also: potency is read from the fitted curve at half-maximal effect;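 as to activity change, negative = inhibition: plate controls were vehicle for no effect and reference inhibitor for full effect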
Details: iHSKM cells + IFN-b, HiBiT-tagged MHC-I luminescence, 24 h; series mostly up to 45.8 µM; activity change, negative = inhibition: at the top concentration
Method in brief: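 HLA-B HiBit myoblasts, dexamethasone-free medium + 4 ng/ml IFN-b, 24 h compound, 11-pt 1:3 from 46 uM final. Readout: Nano-Glo HiBiT lytic luminescence after 10 min lysis, RT.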

| SMILES | activity change, negative = inhibition | Potency |
| --- | --- | --- |
| CC[C@H]1OC(=O)[C@H](C)[C@@H](O[C@H]2C[C@@](C)(OC)[C@@H](O)[C@H](C)O2)[C@H](C)[C@@H](O[C@@H]2O[C@H](C)C[C@H](N(C)C)[C@H]2O)[C@](C)(O)C[C@@H](C)CN(C)[C@H](C)[C@@H](O)[C@]1(C)O | 53.2% | – |
| C=CC[N+]1([C@H]2C[C@H]3[C@@H]4CC[C@H]5C[C@H](O)[C@@H](N6CCOCC6)C[C@]5(C)[C@H]4CC[C@]3(C)[C@H]2OC(C)=O)CCCC1 | -4.69% | – |
| COc1ccc([C@@H]2CC(=O)c3c(O)cc(O[C@@H]4O[C@H](CO[C@@H]5O[C@@H](C)[C@H](O)[C@@H](O)[C@H]5O)[C@@H](O)[C@H](O)[C@H]4O)cc3O2)cc1O | -14.1% | – |
| CC(C)Cc1ccc([C@@H](C)C(=O)NS(C)(=O)=O)cc1 | 11.1% | – |
| CCC[C@@H]1C[C@@H](C(=O)N[C@@H]([C@H]2O[C@H](SC)[C@H](O)[C@@H](O)[C@H]2O)[C@H](C)Cl)N(C)C1 | 3.99% | – |
| CO[C@H]1O[C@@H]2O[C@@]3(C)CC[C@H]4[C@H](C)CC[C@@H]([C@H]1C)[C@@]24OO3 | 19% | – |
| CC[C@H](CC[C@@H](C)[C@H]1CC[C@H]2[C@@H]3CC=C4C[C@@H](O)CC[C@]4(C)[C@H]3CC[C@]12C)C(C)C | -9.13% | – |
| CC(=O)NCCCS(=O)(=O)O | -4.93% [at 15.5 µM] | – |
| C[C@H]1O[C@@H](O[C@H]2[C@@H](O)C[C@H](O[C@H]3[C@@H](O)C[C@H](O[C@H]4CC[C@@]5(C)[C@H](CC[C@@H]6[C@@H]5C[C@@H](O)[C@]5(C)[C@@H](C7=CC(=O)OC7)CC[C@]65O)C4)O[C@@H]3C)O[C@@H]2C)C[C@H](O)[C@@H]1O | – | 37 nM (active) |
| Oc1ccc(/C=C/c2cc(O)cc(O)c2)cc1 | -19.6% | – |
| CN[C@@H]1[C@@H](O)[C@@H](O[C@@H]2[C@@H](O)[C@H](O[C@H]3O[C@H](CN)[C@@H](O)[C@H](O)[C@H]3O)[C@@H](N)C[C@H]2NC(=O)C(O)CN)OC[C@]1(C)O (some centres not stated) | -22.4% | – |

Target: Protein phosphatase 1D (Homo sapiens) (UniProt O15297)
Assay: RapidFire Mass Spectrometry qHTS Assay for Modulators of WT P53-Induced Phosphatase 1 (WIP1) (AID 1347424);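 also: amount of dephosphorylated VEPPL-S-QETFS peptide product formed by WIP1; plate controls were DMSO wells for no effect and GSK830371 inhibitor control at 10 µM for full effect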
Details: WIP1 dephosphorylation of phosphopeptide, RapidFire MS; series mostly up to 63 µM; activity change, negative = inhibition: at the top concentration
Method in brief: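 RapidFire mass spectrometry measured dephosphorylated peptide after 5 min room-temperature reaction of 2 uM VEPPL-pS-QETFS with 10 nM WIP1 (50 mM Tris-HCl pH 7.5, 30 mM MgCl2, 0.1 mM EGTA, BSA), following 1 hr compound preincubation; 1 uM isotope-labelled product standard.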

Protein phosphatase 1D (Homo sapiens), sequence (O15297 whole entry, looked up): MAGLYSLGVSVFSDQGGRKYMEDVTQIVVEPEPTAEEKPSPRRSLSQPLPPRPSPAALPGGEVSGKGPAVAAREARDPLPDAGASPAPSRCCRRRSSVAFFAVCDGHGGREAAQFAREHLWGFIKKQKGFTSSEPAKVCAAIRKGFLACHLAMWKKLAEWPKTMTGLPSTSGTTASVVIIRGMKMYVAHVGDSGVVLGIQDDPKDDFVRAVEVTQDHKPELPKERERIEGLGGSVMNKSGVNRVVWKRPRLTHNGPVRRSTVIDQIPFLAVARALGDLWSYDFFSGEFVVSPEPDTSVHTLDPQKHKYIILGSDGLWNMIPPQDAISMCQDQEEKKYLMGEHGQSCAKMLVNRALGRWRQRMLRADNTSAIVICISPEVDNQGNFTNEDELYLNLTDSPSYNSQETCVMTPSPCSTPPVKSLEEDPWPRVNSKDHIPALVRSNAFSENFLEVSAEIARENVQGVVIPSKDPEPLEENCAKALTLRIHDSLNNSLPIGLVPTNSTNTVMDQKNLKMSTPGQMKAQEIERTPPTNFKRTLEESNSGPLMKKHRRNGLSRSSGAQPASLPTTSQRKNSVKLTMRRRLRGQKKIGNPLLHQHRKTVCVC

| SMILES | activity change, negative = inhibition |
| --- | --- |
| O=C1c2ccccc2C(=O)c2c1ccc(O)c2O | -6.12% |
| Nc1ccc(N=Nc2ccccc2)c(N)n1 | -8.87% |
| CC(=O)Oc1cccc2c1C(=O)c1c(OC(C)=O)cc(C(=O)O)cc1C2=O | -8.69% |
| O=C(O)CCC(=O)c1ccc(-c2ccccc2)cc1 | -18.1% |
| O=C(OCc1ccccc1)c1ccc(O)cc1 | -19.7% |
| COc1ccc2nc(NC(=O)Nc3ccccc3)sc2c1 | -18.7% |
| CN(C)CCCSc1ccccc1NC(=O)/C=C/c1ccccc1 | 51.3% |
| Oc1ccc(/C=C/c2cc(O)cc(O)c2)cc1 | -18.9% |

Target: Protein phosphatase 1D (Homo sapiens) (UniProt O15297)
Assay: Rhodamine-PBP qHTS Assay for Modulators of WT P53-Induced Phosphatase 1 (WIP1) (AID 1347425); also: % of control where 0% means no effect
Details: recombinant WIP1, Rhodamine-PBP phosphate fluorescence, real-time; series mostly up to 57.5 µM; activity change, negative = inhibition: at the top concentration
Method in brief: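 Steps: enzyme with Rh-PBP sensor and compounds, room-temperature incubation of 1 hr, baseline read, addition of VEPPL-pS-QETFS (10 uM final), kinetic fluorescence reads at 525/598 nm. Activity equals final minus baseline signal.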

| SMILES | activity change, negative = inhibition |
| --- | --- |
| O=C1c2ccccc2C(=O)c2c1ccc(O)c2O | -15% |
| Nc1ccc(N=Nc2ccccc2)c(N)n1 | -15.1% |
| CC(=O)Oc1cccc2c1C(=O)c1c(OC(C)=O)cc(C(=O)O)cc1C2=O | -21.1% |
| O=C(O)CCC(=O)c1ccc(-c2ccccc2)cc1 | -11.7% |
| O=C(OCc1ccccc1)c1ccc(O)cc1 | -13.2% |
| CN(C)CCCSc1ccccc1NC(=O)/C=C/c1ccccc1 | -13.8% |

Test system: not listed separately
Assay: Primary qHTS for inhibitors of La Crosse Virus (LACV) - induced cell death in SH-SY5Y cells (AID 1508616);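 also: top concentration of the series differs between compounds; 0% = infected DMSO wells and 100% = uninfected DMSO wells; higher means more rescue of cells from virus-induced death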
Details: SH-SY5Y LACV cytopathicity rescue, ATP luminescence, 6 d; series mostly up to 4.29 µM; activity change: at the top concentration
Method in brief: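 Cytopathicity rescue screen: compounds pinned onto SH-SY5Y cells, which are then infected with LACV (MOI 0.01) and held 6 days at 37C. Percent activity is scaled between infected DMSO control and uninfected DMSO control.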

| SMILES | activity change | outcome |
| --- | --- | --- |
| O=C1c2ccccc2C(=O)c2c1ccc(O)c2O | -6.44% | – |
| Nc1ccc(N=Nc2ccccc2)c(N)n1 | -27.2% | – |
| CC(=O)Oc1cccc2c1C(=O)c1c(OC(C)=O)cc(C(=O)O)cc1C2=O | -12% | – |
| O=C(O)CCC(=O)c1ccc(-c2ccccc2)cc1 | 3.03% | – |
| O=C(OCc1ccccc1)c1ccc(O)cc1 | 18.2% | – |
| COc1ccc2nc(NC(=O)Nc3ccccc3)sc2c1 | -11.7% | – |
| CN(C)CCCSc1ccccc1NC(=O)/C=C/c1ccccc1 | -8.86% | – |
| Oc1ccc(/C=C/c2cc(O)cc(O)c2)cc1 | – | inactive |

Target: Calcium and integrin-binding protein 1 (Homo sapiens) (UniProt Q99828)
Assay: Primary qHTS for Identification of Calcium Integrin Binding Protein 1 (CIB1) Competitor (AID 1508620); also: potency is read from the fitted curve at half-maximal effect;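 as to activity change, negative = inhibition: GST tagged CIB1 binding a fluorescein labelled alphaIIb integrin peptide tracer; top concentration of the series differs between compounds; % is scaled to controls: 0 for no effect and ±100 for the full control effect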
Details: CIB1-GST / FITC-alphaIIb peptide fluorescence polarization; series mostly up to 114 µM; activity change, negative = inhibition: at the top concentration
Method in brief: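 CIB1-GST (1 uM final) and compound incubated 15 min at room temperature before adding FITC-alphaIIb peptide tracer (100 nM final). Competition for binding read by fluorescence polarization (ex 480, em 540) after another 15 min at room temperature.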

Calcium and integrin-binding protein 1 (Homo sapiens), sequence (Q99828 whole entry, looked up): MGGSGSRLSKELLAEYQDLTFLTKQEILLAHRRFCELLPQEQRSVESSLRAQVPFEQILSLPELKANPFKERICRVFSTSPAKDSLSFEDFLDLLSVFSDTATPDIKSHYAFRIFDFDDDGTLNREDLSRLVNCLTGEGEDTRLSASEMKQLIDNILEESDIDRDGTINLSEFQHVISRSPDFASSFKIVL

| SMILES | Potency | activity change, negative = inhibition |
| --- | --- | --- |
| O=C1c2ccccc2C(=O)c2c1ccc(O)c2O | 35.5 µM (active) | – |
| O=C(O)CCC(=O)c1ccc(-c2ccccc2)cc1 | – | 1.35% |
| C[C@H]1O[C@@H](O[C@H]2[C@@H](O)C[C@H](O[C@H]3[C@@H](O)C[C@H](O[C@H]4CC[C@@]5(C)[C@H](CC[C@@H]6[C@@H]5C[C@@H](O)[C@]5(C)[C@@H](C7=CC(=O)OC7)CC[C@]65O)C4)O[C@@H]3C)O[C@@H]2C)C[C@H](O)[C@@H]1O | – | -1.68% |
| O=C(OCc1ccccc1)c1ccc(O)cc1 | – | 0.904% |
| COc1ccc2nc(NC(=O)Nc3ccccc3)sc2c1 | – | -0.842% |
| CN(C)CCCSc1ccccc1NC(=O)/C=C/c1ccccc1 | – | 9.27% |
| Oc1ccc(/C=C/c2cc(O)cc(O)c2)cc1 | – | -5.74% |
| O=C(O)Cc1cc(I)c(Oc2ccc(O)c(I)c2)c(I)c1 | – | -17.4% |
